FBW7 act: FBW7 E3 ligase activators, primary screen, biochemical, AlphaScreen, human; normalized activity (activation), % at 26.1 µM; AlphaScreen FBW7–phospho-cyclin E peptide binding, activator screen; AID 1259310, 2017; actives 0.13% (n = 650,000); F-box/WD repeat-containing protein 7 (Homo sapiens), Q969H0; in the data active = normalized activity above about 1.9%;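 also: purified mutant Fbw7 with reduced substrate affinity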
Target sequence (Q969H0 whole entry, looked up): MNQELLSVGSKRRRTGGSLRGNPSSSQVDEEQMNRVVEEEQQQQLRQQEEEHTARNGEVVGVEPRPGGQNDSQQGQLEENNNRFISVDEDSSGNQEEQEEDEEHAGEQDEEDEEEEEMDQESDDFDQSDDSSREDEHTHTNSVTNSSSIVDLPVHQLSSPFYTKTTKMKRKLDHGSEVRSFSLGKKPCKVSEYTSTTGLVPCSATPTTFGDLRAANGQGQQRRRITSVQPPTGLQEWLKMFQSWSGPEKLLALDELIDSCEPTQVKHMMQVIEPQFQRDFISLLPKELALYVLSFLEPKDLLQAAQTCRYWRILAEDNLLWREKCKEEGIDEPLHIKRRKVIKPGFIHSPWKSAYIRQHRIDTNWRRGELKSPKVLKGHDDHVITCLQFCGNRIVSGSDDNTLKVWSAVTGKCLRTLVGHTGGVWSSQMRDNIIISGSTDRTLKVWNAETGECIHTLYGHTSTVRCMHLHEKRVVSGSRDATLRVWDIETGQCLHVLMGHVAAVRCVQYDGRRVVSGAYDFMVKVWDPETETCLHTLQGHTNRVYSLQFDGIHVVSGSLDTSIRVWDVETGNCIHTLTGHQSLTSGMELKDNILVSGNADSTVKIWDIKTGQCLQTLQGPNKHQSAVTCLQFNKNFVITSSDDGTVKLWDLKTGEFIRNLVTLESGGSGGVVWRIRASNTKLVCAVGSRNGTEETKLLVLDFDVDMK
TEAD-YAP block: TEAD-YAP interaction inhibition, primary screen, TEAD-YAP interaction inhibitor project, luminescence, HEK-TIYL cells. TEAD-Gal4/YAP UAS-luciferase luminescence. inhibition, % at 9.12 µM. actives 1.4% (n = 640,000); in the data active = inhibition above about 32%
MITF primary: MITF inhibitors, primary screen, biochemical, AlphaScreen, human; inhibition, % at 2.6 µM; AlphaScreen MITF homodimerization, bead proximity signal; AID 1259374, 2018; actives 0.91% (n = 650,000); Microphthalmia-associated transcription factor (Homo sapiens), O75030; in the data active = inhibition above about 50%
GPR151 ag: activators of human GPR151, primary screen, cell-based, PathHunter beta-arrestin, luminescence | PathHunter beta-arrestin GPR151 cells | activation, % at 11.2 µM | actives 1% (n = 650,000) | AID 1508602, 2020; in the data active = activation above about 4.9%
A number is an active result; 0 = inactive. The list is not random: actives were taken first. Their share in the collection is about 3.5%.

SMILES	FBW7 act	TEAD-YAP block	MITF primary	GPR151 ag
O=C(CN1C(=O)c2ccccc2C1=O)N1CCN(C(c2ccccc2)c2ccccc2)CC1	0	0	0	0
CC(C)N1CCC(=NNC(=O)c2cc(O)c(O)c(O)c2)CC1	0	0	84.9	0
COc1cccc(/C=N/Nc2ncnc3nc[nH]c23)c1	0	48	0	0
Nc1ccc2oc(-c3ccccc3Cl)nc2c1	0	42	0	0
O=C(Nc1nc2cc3c(cc2s1)OCO3)C1=COCCO1	0	52	0	0
COc1ccc(Br)cc1/C=C/C(=O)Nc1cccc(NC(=O)c2ccco2)c1	0	0	0	0
CCCCC(=O)NC(c1ccccc1OC)c1ccc2cccnc2c1O (stereo unspecified)	0	72.7	0	0
CS(=O)(=O)c1ccccc1C(=O)Nc1nnc(-c2ccc3c(c2)CCCC3)o1	0	0	0	0
O=C(Nc1ccc(Sc2nc3ccccc3s2)c(Cl)c1)c1cc([N+](=O)[O-])ccc1Cl	0	32	0	0
COc1cc(OC)cc(-n2nc(C(=O)N3CCCCCC3)c3ccccc3c2=O)c1	0	0	0	0
NC(=O)CN1CCN(C(=S)Nc2ccccc2)CC1	0	0	0	0
CCOC1(OCC)N=C(N)C2(C#N)C(c3cccc(Br)c3)C12C#N (stereo unspecified)	0	0	0	0
CCC1CCCCN1C(=O)c1cc(COc2ccc3ncccc3c2)on1 (stereo unspecified)	0	49.4	0	0
COc1ccc(NC(=O)CCc2c(C)nc3cc(-c4ccccc4OC)nn3c2C)cc1	0	0	0	0
COc1ccc(S(=O)(=O)N2c3cc(C)ccc3C(C)=CC2(C)C)cc1	0	63	0	0
OCCNc1nc(N2CCOCC2)nc2c1ncn2-c1ccccc1	0	48	0	0
CCN(CC)C(=O)c1ccc2nc(NC(=O)c3cccs3)sc2c1	0	87.6	0	0
CC1CCc2c(sc3ncnc(Cl)c23)C1 (stereo unspecified)	0	0	0	0
c1ccc(-c2ncn(-c3ccc(Nc4cc(-c5cccc(N6CCOCC6)c5)ccn4)cc3)n2)nc1	0	78	0	0
Cn1ncc2cc(Nc3nccc(-c4cncc(N5CCOCC5)c4)n3)ccc21	0	69	0	0
Cc1ccc(-c2noc(N=O)c2NO)cc1	0	36	0	0
Cn1cc(CN[C@H]2C[C@H]3C(=O)N[C@@H](CO)C(=O)N3C2)c(-c2ccccc2)n1	0	0	0	0
CCOC(=O)c1c(NC(=O)c2ccc(Cl)s2)sc2c1CCN(C(C)C)C2	2.2	0	0	0
C=CCc1cccc(/C=N\NC(=O)CSc2nc(C)cc(C)n2)c1O	0	0	0	0
Cc1ccc(NC(=O)c2ccc(NCCCN3CCN(c4cccc(Cl)c4)CC3)c([N+](=O)[O-])c2)c(C)c1	0	0	0	0
SMILES	FBW7 act	TEAD-YAP block	MITF primary	GPR151 ag
CSc1cccc(NC(=O)N[C@H]2C[C@H]3C(=O)N4CCC[C@@H]4C(=O)N3C2)c1	0	0	0	0
N#C/C(=C\c1ccco1)c1nc2ccccc2c(=O)[nH]1	0	0	0	0
O=C1CCCN1CCCNc1nc(Nc2ccccc2)nc2c1ncn2-c1ccccc1	0	38.5	0	0
CCOc1ccc(/C=C2\C(=O)ON=C2c2ccc(Cl)cc2)cc1	0	0	59	0
CCOC(=O)c1sc2nccc(N(C)C)c2c1N	0	0	0	0
Cc1cccc(-n2ncc3c(NC(C)(C)C)ncnc32)c1	0	82	0	0
COc1ccc(OC)c(NC2=CC(=O)CC(c3ccccc3)C2)c1 (stereo unspecified)	0	55	0	0
Oc1ccc(Br)cc1CN1CCN(Cc2cccnc2)CC1	0	0	66.7	0
CC(C)C(=O)NC(c1cccc([N+](=O)[O-])c1)c1ccc2cccnc2c1O (stereo unspecified)	0	73	54	0
COc1cccc(C(=O)NCc2n[nH]c(=S)n2-c2ccccc2OC)c1	0	0	0	0
CC1=NNC(=O)C1CCC(=O)N/N=C/c1ccc(N(C)C)cc1 (stereo unspecified)	0	0	0	0
Cc1cccc(Nc2nnc(SCC(=O)Nc3ccccc3C#N)s2)c1	0	0	0	0
COc1ccc(NC(=O)c2sc3ncn(CC(=O)N4CCC(C)CC4)c(=O)c3c2C)c(OC)c1	0	0	0	0
Cc1cnc2c(c1NCCCN(C)C)c(=O)n(C)c(=O)n2C	0	36	0	0
Cc1c(NC(=O)c2ccccc2NS(C)(=O)=O)c(=O)n(-c2ccccc2)n1C	0	0	0	0
Cc1ccc(S(=O)(=O)NC(=O)N2CC(C)CC(C)C2)cc1 (stereo unspecified)	0	0	0	0
COc1ccc(OC)c(CN2CCOCC2)c1	0	0	0	0
COc1cc(NC(=O)c2cc([N+](=O)[O-])ccc2N2CCN(C)CC2)c2ncccc2c1	0	0	0	0
CC(=O)Nc1ccc(SCC(=O)N(C)C2CCCCC2)cc1	0	0	0	0
CCOc1ccccc1OCC(=O)N/N=C/c1cc(C)ccc1O	0	61	0	0
Oc1c(I)cc(Cl)c2cccnc12	0	0	0	0
COc1ccc(CN2CCC3(CC2)CC3C(=O)NCCc2ccccc2)cc1 (stereo unspecified)	0	0	0	0
CCC(=O)N(CCOC)Cc1cc2cc3c(cc2nc1Cl)OCO3	0	0	0	0
CCCN1C(=O)/C(=C/c2ccc(OC)cc2)NC1=S	0	0	0	0
Cn1c(-c2cccc([N+](=O)[O-])c2)cnc1NCc1ccc(F)cc1	0	0	0	0
SMILES	FBW7 act	TEAD-YAP block	MITF primary	GPR151 ag
Cc1ccc(C)c(Cc2c(C)nc3nc(SCc4c(F)cccc4Cl)nn3c2C)c1	0	0	0	0
O=C(Nc1ccc(Br)cc1)c1cccc(S(=O)(=O)NCc2ccccc2)c1	0	41	0	0
CCOc1cccc(/C=C2/NC(=S)NC2=O)c1O	0	51	0	0
O=C(Nc1ccc(F)cc1)c1cccc(S(=O)(=O)N2CCCc3ccccc32)c1	0	39.9	0	0
CC[n+]1ccccc1/C=C/c1ccc(N(C)C)cc1	0	47	0	0
CC(C)(CO)NC(=O)c1cc(-c2ccc(Cl)cc2Cl)on1	0	48	0	0
O=C1CCCN1CCCNc1nc(N2CCN(c3ccccn3)CC2)nc2c1ncn2-c1ccccc1	0	56	0	0
COc1ccc(C2=CC(c3ccc(OC)cc3OC)n3ncnc3N2)cc1 (stereo unspecified)	0	56	0	0
Cc1ccn2cc(-c3cc4ccccc4oc3=O)nc2c1	0	0	0	0
O=C(OCCOc1ccc(Br)cc1)c1cccnc1Cl	0	0	0	0
Cc1cc(C(=O)CSc2nc3ccccc3[nH]2)c(C)n1C1CC1	0	0	0	0
CCCCSc1nnc(NC(=O)CCCl)s1	0	0	0	0
CSc1ccccc1Nc1ncnc2c1cnn2-c1cccc(C)c1	0	60.5	0	0
